Measured values taken from PubChem BioAssay (EPA / NIEHS).
The source made the active and inactive calls. The calls were made as follows: active = hit-call score of the fitted dose curve at least 0.9, where 1 is the maximum; inactive = score below 0.9.

Columns and labels:
Details in all cases: mRNA level, 48 h; actives raise or lower the signal
[1] = read-out: Tumor necrosis factor receptor superfamily member 6 (Homo sapiens) (UniProt P25445); assay: LTEA_HepaRG_FAS: Life Technologies and Expression Analysis (LTEA) Assay for Fas cell surface death receptor (FAS) using HepaRG (AID 2283447)
Outline: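 Differentiated human HepaRG cells, pre-cultured 48 h, were exposed in duplicate for 48 h to 8-point half-log concentrations (top 100 uM, 0.5% DMSO) in serum-free induction medium; FAS mRNA measured by qRT-PCR, normalized to ACTB/GAPDH/POLR2A, bidirectional fit versus DMSO.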

[2] = read-out: Fatty acid synthase (Homo sapiens) (UniProt P49327); assay: LTEA_HepaRG_FASN: Life Technologies and Expression Analysis (LTEA) Assay for Fatty Acid Synthase (FASN) using HepaRG (AID 2283448)
Outline: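 HepaRG, 48 h exposure, 8-pt half-log series top 100 uM, 0.5% DMSO vehicle, duplicates. Readout: FASN transcript by Fluidigm qRT-PCR; housekeeping-normalized; bidirectional curve fit vs DMSO baseline.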

[3] = read-out: Cyclin D2 (CCND2), CCND2 (gene 894); assay: LTEA_HepaRG_CCND2: Life Technologies and Expression Analysis (LTEA) Assay for Cyclin D2 (CCND2) using HepaRG (AID 2283449);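 also: CCND2 transcript measured by TaqMan qRT-PCR and normalised to three housekeeping genes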
Outline: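 In this HepaRG study, an eight-point concentration series (max 100 uM, 0.5% DMSO) is applied for 48 h. CCND2 mRNA change is derived by qRT-PCR normalised to ACTB, GAPDH and POLR2A.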

[4] = read-out: Cyclin Dependent Kinase Inhibitor 1A (CDKN1A), CDKN1A (gene 1026); assay: LTEA_HepaRG_CDKN1A: Life Technologies and Expression Analysis (LTEA) Assay for Cyclin Dependent Kinase Inhibitor 1A (CDKN1A) using HepaRG (AID 2283450)
Outline: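 Gain or loss of CDKN1A transcript is scored by bidirectional fitting against 0.5% DMSO vehicle. Human HepaRG cultures receive chemicals for 48 h across an 8-point series peaking at 100 uM; expression comes from qRT-PCR.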

[5] = read-out: Cyclin D1 (CCND1), CCND1 (gene 595); assay: LTEA_HepaRG_CCND1: Life Technologies and Expression Analysis (LTEA) Assay for Cyclin D1 (CCND1) using HepaRG (AID 2283451);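 as to AC50: TaqMan qRT-PCR transcript level normalised to ACTB GAPDH and POLR2A housekeeping genes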
Outline: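 Expression change is measured by qRT-PCR in HepaRG cells after 48 h treatment across eight concentrations topping at 100 uM, with duplicate wells and DMSO (0.5%) serving as baseline for bidirectional fitting.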

[6] = read-out: catalase (CAT), CAT (gene 847); assay: LTEA_HepaRG_CAT: Life Technologies and Expression Analysis (LTEA) Assay for catalase (CAT) using HepaRG (AID 2283452);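 as to AC50: TaqMan qRT-PCR signal normalized to ACTB GAPDH and POLR2A housekeeping genes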
Outline: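 Differentiated HepaRG cells in serum-free induction medium were dosed 48 h in duplicate, eight half-log concentrations from 100 uM in 0.5% DMSO. Transcript measured by TaqMan qRT-PCR, normalised to ACTB/GAPDH/POLR2A, fitted bidirectionally against DMSO.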

[7] = read-out: flavin-containing dimethylaniline monooxygenases 3 (FMO3), FMO3 (gene 2328); assay: LTEA_HepaRG_FMO3: Life Technologies and Expression Analysis (LTEA) Assay for flavin-containing dimethylaniline monooxygenases 3 (FMO3) using HepaRG (AID 2283453);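 as to AC50: FMO3 transcript by TaqMan qRT-PCR normalized to ACTB GAPDH and POLR2A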
Outline: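 Eight-point concentration-response in serum-free HepaRG cultures (top 100 uM, 0.5% DMSO, 48 h). Read-out: FMO3 mRNA level normalized to three endogenous control genes, fitted bidirectionally versus vehicle.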

[8] = read-out: Cytochrome P450 (CYP1A1), CYP1A1 (gene 1543); assay: LTEA_HepaRG_CYP1A1: Life Technologies and Expression Analysis (LTEA) Assay for Cytochrome P450 (CYP1A1) using HepaRG (AID 2283454)
Outline: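 Using HepaRG cultures with 0.5% DMSO as vehicle, eight-concentration exposures (max 100 uM) lasted 48 h. Transcript levels were measured by TaqMan qRT-PCR and normalized to ACTB, GAPDH and POLR2A.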

[9] = read-out: CFLAR gene, CFLAR (gene 8837); assay: LTEA_HepaRG_CFLAR: Life Technologies and Expression Analysis (LTEA) Assay for CFLAR gene using HepaRG (AID 2283455)
Outline: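 Gain- or loss-of-signal changes in CFLAR transcript were fitted bidirectionally relative to 0.5% DMSO. Cells (HepaRG, duplicate wells) were dosed for 48 h across eight half-log concentrations topping at 100 uM; quantitation by TaqMan qRT-PCR.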

[10] = read-out: Forkhead box O1 (FOXO1), FOXO1 (gene 2308); assay: LTEA_HepaRG_FOXO1: Life Technologies and Expression Analysis (LTEA) Assay for Forkhead box O1 (FOXO1) using HepaRG (AID 2283456)
Outline: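 Using one lot of HepaRG hepatic cells kept in 0.5% DMSO, the team applied test chemicals in duplicate, half-log dilutions from 100 uM, for 48 h. Expression, normalised to ACTB/GAPDH/POLR2A, was compared with vehicle in either direction.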

Chain of Fatty acid synthase (Homo sapiens) (P49327 whole entry, looked up): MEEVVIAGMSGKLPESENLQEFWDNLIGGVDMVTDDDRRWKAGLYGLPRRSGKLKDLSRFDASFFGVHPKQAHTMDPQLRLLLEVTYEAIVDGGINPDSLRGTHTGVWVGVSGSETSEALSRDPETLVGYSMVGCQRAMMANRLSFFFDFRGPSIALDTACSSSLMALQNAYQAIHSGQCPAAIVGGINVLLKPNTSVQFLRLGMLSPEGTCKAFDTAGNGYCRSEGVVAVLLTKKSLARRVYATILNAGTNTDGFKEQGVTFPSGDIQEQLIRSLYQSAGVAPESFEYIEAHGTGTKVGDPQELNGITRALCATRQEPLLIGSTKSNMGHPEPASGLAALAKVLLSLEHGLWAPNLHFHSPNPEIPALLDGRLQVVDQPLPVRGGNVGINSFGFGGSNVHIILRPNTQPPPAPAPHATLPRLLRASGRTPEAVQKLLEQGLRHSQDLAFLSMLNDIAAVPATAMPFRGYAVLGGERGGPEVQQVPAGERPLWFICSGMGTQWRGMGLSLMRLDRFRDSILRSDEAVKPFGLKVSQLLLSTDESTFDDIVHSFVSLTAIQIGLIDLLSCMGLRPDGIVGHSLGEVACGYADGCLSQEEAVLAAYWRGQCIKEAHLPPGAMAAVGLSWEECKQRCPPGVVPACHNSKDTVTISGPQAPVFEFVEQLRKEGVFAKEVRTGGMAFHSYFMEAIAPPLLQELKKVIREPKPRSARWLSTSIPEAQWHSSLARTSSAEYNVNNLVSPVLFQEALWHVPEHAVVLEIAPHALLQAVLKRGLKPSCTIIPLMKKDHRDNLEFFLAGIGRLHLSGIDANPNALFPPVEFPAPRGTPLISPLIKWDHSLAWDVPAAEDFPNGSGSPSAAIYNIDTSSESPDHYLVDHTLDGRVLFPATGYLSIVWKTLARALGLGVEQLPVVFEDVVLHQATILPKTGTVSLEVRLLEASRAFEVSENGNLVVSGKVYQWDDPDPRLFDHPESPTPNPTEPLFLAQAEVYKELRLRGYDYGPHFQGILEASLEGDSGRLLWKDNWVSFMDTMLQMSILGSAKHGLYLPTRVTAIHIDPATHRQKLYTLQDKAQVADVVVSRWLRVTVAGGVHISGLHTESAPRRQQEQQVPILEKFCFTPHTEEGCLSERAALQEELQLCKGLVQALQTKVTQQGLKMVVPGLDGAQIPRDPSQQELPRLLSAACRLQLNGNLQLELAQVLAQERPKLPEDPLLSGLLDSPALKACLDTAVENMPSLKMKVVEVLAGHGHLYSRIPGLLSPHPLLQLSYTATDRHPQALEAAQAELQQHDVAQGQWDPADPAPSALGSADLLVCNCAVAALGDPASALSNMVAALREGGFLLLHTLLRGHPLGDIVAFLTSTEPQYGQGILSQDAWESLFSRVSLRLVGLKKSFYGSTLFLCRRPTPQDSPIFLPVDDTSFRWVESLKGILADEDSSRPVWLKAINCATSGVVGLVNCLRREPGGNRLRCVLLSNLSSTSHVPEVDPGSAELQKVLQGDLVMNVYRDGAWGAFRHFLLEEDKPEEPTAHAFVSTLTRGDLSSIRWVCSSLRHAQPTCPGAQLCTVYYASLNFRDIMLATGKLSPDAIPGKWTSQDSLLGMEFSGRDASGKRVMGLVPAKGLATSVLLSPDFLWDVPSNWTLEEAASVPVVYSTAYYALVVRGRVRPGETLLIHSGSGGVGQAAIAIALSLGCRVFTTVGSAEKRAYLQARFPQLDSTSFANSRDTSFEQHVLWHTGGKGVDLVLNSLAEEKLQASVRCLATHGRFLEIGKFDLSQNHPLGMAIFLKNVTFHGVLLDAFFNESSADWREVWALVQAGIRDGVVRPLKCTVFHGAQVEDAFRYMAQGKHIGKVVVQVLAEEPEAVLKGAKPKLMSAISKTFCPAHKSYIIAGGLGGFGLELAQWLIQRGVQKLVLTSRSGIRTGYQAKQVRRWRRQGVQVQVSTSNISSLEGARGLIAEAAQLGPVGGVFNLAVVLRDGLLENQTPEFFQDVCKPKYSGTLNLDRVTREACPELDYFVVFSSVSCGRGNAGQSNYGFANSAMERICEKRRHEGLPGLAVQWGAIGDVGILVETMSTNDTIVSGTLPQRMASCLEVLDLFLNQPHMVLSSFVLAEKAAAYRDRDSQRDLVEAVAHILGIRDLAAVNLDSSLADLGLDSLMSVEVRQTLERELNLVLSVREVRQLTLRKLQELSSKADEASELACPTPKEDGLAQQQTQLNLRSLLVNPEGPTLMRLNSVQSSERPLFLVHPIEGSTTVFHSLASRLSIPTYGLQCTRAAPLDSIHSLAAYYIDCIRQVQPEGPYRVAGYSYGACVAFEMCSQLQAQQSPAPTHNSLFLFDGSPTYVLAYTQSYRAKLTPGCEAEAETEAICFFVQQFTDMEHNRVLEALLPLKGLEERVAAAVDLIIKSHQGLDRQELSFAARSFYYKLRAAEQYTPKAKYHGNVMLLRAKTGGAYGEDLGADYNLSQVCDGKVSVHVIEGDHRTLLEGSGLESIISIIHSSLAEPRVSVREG

CCCCCC(=O)O
outcome [1]: inactive | outcome [2]: inactive | outcome [3]: inactive | outcome [4]: inactive | outcome [5]: inactive | outcome [6]: inactive | outcome [7]: inactive | AC50 [8]: 70 µM (active) | outcome [9]: inactive | outcome [10]: inactive

Cc1ccc(N(C)C)cc1
outcome [1]: inactive | outcome [2]: inactive | outcome [3]: inactive | outcome [4]: inactive | outcome [5]: inactive | outcome [6]: inactive | outcome [7]: inactive | AC50 [8]: 22.6 µM (active) | outcome [9]: inactive | outcome [10]: inactive

Cc1ccc(C)c(C)c1
outcome [1]: inactive | outcome [2]: inactive | outcome [3]: inactive | outcome [4]: inactive | outcome [5]: inactive | outcome [6]: inactive | outcome [8]: inactive | outcome [9]: inactive | outcome [10]: inactive

Cc1cc(=O)[nH]c(=S)[nH]1
outcome [1]: inactive | outcome [2]: inactive | outcome [3]: inactive | outcome [4]: inactive | outcome [5]: inactive | outcome [6]: inactive | outcome [7]: inactive | AC50 [8]: 50 µM (active) | outcome [9]: inactive | outcome [10]: inactive

CC(C)c1ccc(C(=O)N=C(N)N)cc1S(C)(=O)=O
AC50 [1]: 0.669 µM (active) | outcome [2]: inactive | AC50 [3]: 0.634 µM (active) | AC50 [4]: 0.361 µM (active) | AC50 [5]: 0.493 µM (active) | outcome [6]: inactive | outcome [7]: inactive | AC50 [8]: 0.6 µM (active) | AC50 [9]: 0.361 µM (active) | AC50 [10]: 0.498 µM (active)

CC(=O)OC/C=C(\C)CCC=C(C)C
outcome [1]: inactive | outcome [2]: inactive | outcome [3]: inactive | outcome [4]: inactive | outcome [5]: inactive | outcome [6]: inactive | outcome [7]: inactive | outcome [8]: inactive | outcome [9]: inactive | outcome [10]: inactive

CN[C@H]1CC[C@@H](c2ccc(Cl)c(Cl)c2)c2ccc(S(N)(=O)=O)cc21
outcome [1]: inactive | outcome [2]: inactive | outcome [3]: inactive | outcome [4]: inactive | outcome [5]: inactive | AC50 [6]: 50 µM (active) | AC50 [7]: 34.1 µM (active) | AC50 [8]: 76.5 µM (active) | outcome [9]: inactive | outcome [10]: inactive

CC(=O)OCCOCCOCCOC(C)=O
outcome [1]: inactive | outcome [2]: inactive | outcome [3]: inactive | outcome [4]: inactive | outcome [5]: inactive | outcome [6]: inactive | outcome [8]: inactive | outcome [9]: inactive | outcome [10]: inactive

CCCCCCCCCCCCCCCCCC(=O)O
outcome [1]: inactive | outcome [2]: inactive | outcome [3]: inactive | outcome [4]: inactive | outcome [5]: inactive | outcome [6]: inactive | outcome [7]: inactive | AC50 [8]: 50 µM (active) | outcome [9]: inactive | outcome [10]: inactive

Cc1ccc(C)c(O)c1C
outcome [1]: inactive | outcome [2]: inactive | outcome [3]: inactive | outcome [4]: inactive | outcome [5]: inactive | outcome [6]: inactive | outcome [7]: inactive | AC50 [8]: 68 µM (active) | outcome [9]: inactive | outcome [10]: inactive

Cc1cccc([N+](=O)[O-])c1C
outcome [1]: inactive | outcome [2]: inactive | outcome [3]: inactive | outcome [4]: inactive | outcome [5]: inactive | outcome [6]: inactive | outcome [7]: inactive | outcome [8]: inactive | outcome [9]: inactive | outcome [10]: inactive

CCc1c(C(=O)NN2CCCCC2)nn(-c2ccc(Cl)cc2Cl)c1-c1ccc(Br)cc1
AC50 [1]: 50 µM (active) | AC50 [2]: 82.7 µM (active) | outcome [3]: inactive | AC50 [4]: 11.4 µM (active) | outcome [5]: inactive | AC50 [6]: 41 µM (active) | AC50 [7]: 35.5 µM (active) | AC50 [8]: 5.22 µM (active) | outcome [9]: inactive | AC50 [10]: 84.3 µM (active)

CN1CCCC1=O
outcome [1]: inactive | outcome [2]: inactive | outcome [3]: inactive | outcome [4]: inactive | outcome [5]: inactive | outcome [6]: inactive | outcome [7]: inactive | AC50 [8]: 50 µM (active) | outcome [9]: inactive | outcome [10]: inactive

CCCc1cc(=O)[nH]c(=S)[nH]1
outcome [1]: inactive | outcome [2]: inactive | outcome [3]: inactive | outcome [4]: inactive | outcome [5]: inactive | outcome [6]: inactive | AC50 [8]: 50 µM (active) | outcome [9]: inactive | outcome [10]: inactive

O=C(OCCCCCOC(=O)c1ccccc1)c1ccccc1
AC50 [1]: 1.08 µM (active) | outcome [2]: inactive | AC50 [3]: 2.48 µM (active) | outcome [4]: inactive | AC50 [5]: 2.78 µM (active) | outcome [6]: inactive | AC50 [7]: 0.503 µM (active) | AC50 [8]: 1.18 µM (active) | AC50 [9]: 0.228 µM (active) | AC50 [10]: 1.19 µM (active)

CC(CO)OC(C)CO (stereo unspecified) (tested in a mixture with another compound)
outcome [1]: inactive | outcome [2]: inactive | outcome [3]: inactive | outcome [4]: inactive | outcome [5]: inactive | outcome [6]: inactive | outcome [7]: inactive | AC50 [8]: 50 µM (active) | outcome [9]: inactive | outcome [10]: inactive

Cc1ccc2ncccc2c1
outcome [1]: inactive | outcome [2]: inactive | outcome [3]: inactive | outcome [4]: inactive | outcome [5]: inactive | outcome [6]: inactive | outcome [7]: inactive | AC50 [8]: 50 µM (active) | outcome [9]: inactive | outcome [10]: inactive

CCNc1cccc(C)c1
outcome [1]: inactive | outcome [2]: inactive | outcome [3]: inactive | outcome [4]: inactive | outcome [5]: inactive | outcome [6]: inactive | outcome [7]: inactive | AC50 [8]: 50 µM (active) | outcome [9]: inactive | outcome [10]: inactive

Cc1ccc(Cl)cc1
outcome [1]: inactive | outcome [2]: inactive | outcome [3]: inactive | outcome [4]: inactive | outcome [5]: inactive | outcome [6]: inactive | outcome [7]: inactive | outcome [8]: inactive | outcome [9]: inactive | outcome [10]: inactive

CC(=O)Oc1ccccc1C(=O)O
outcome [1]: inactive | outcome [2]: inactive | outcome [3]: inactive | outcome [4]: inactive | outcome [5]: inactive | outcome [6]: inactive | AC50 [8]: 50 µM (active) | outcome [9]: inactive | outcome [10]: inactive

OC[C@@H](O)[C@@H](O)[C@H](O)[C@H](O)CO
outcome [1]: inactive | outcome [2]: inactive | outcome [3]: inactive | outcome [4]: inactive | outcome [5]: inactive | outcome [6]: inactive | outcome [7]: inactive | outcome [8]: inactive | outcome [9]: inactive | outcome [10]: inactive

CNC(=O)[C@H]1O[C@@H](n2cnc3c(NCc4cc(Cl)ccc4OCc4cc(C)no4)ncnc32)[C@H](O)[C@@H]1N
outcome [1]: inactive | outcome [2]: inactive | outcome [3]: inactive | outcome [4]: inactive | outcome [5]: inactive | outcome [6]: inactive | outcome [7]: inactive | outcome [8]: inactive | outcome [9]: inactive | outcome [10]: inactive
